# Assay results published in PubChem BioAssay (NCATS).
# Inconclusive results are not listed. Where a call stands in place of a potency, no number is given. A number with no mark means an inactive call. Calls of active or inactive are those of the source. Calls follow the shape of the dose curve; as a rule, active = well fitted activation curve with a large enough effect in the main read-out, with a control signal flat (not every such curve was filed as active); inconclusive = small, poorly fitted or top-dose-only effect, or effect the other way, or a change in a side signal; inactive = flat fitted curve, though single readings scatter.
# Biological target: 3',5'-cyclic-AMP phosphodiesterase 4B (Homo sapiens) (UniProt Q07343)
# Experiment: qHTS Assay for Inhibitors of PDE-IV (AID 607)
# Conditions: HEK293 ACTOne CNG channel cells, membrane potential fluorescence; series mostly up to 22.9 µM; activation (PDE inhibition): at the top concentration
# Summary of the method: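 HEK293 ACTOne cells with CNG channel (1000/well), endogenous PDE4; membrane potential dye, compounds up to 22.9 uM final. Fluorescence Ex 535/Em 590; RO 20-1724 (100 uM final) as reference.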
# Chain of 3',5'-cyclic-AMP phosphodiesterase 4B (Homo sapiens) (Q07343 whole entry, looked up): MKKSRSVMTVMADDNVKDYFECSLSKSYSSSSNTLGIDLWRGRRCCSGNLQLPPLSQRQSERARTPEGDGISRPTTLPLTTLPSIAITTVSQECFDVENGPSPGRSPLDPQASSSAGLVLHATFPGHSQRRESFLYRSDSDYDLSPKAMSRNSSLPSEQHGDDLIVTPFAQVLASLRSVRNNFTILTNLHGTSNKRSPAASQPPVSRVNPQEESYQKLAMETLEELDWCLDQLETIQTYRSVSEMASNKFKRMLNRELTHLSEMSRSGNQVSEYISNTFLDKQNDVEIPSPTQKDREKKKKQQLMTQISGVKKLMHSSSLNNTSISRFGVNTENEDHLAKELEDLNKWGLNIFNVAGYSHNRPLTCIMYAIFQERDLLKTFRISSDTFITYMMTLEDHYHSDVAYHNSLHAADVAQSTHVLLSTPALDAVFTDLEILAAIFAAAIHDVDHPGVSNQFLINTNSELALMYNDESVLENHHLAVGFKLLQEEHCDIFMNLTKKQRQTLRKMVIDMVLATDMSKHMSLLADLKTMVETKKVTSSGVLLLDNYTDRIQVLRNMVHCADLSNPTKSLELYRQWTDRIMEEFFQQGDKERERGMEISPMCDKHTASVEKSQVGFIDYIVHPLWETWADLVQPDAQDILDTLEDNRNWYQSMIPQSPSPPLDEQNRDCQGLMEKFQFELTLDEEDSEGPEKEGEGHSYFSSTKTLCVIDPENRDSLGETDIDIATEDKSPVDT
SMILES,Potency,activation (PDE inhibition)
CN(C)C(=O)Oc1cccc([N+](C)(C)C)c1,inactive,
CCN1CCC[C@H]1CNC(=O)c1c(O)c(Cl)cc(Cl)c1OC,,4.73%
c1cc(CN2CCCCC2)cc(OCCCNc2nc3ccccc3s2)c1,,12.7%
Cc1nc2c([nH]1)c(=O)n(C)c(=O)n2Cc1ccco1,,17.8%
CC1=NS(=O)(=O)c2cc(Cl)ccc2N1,inactive,
CNCCCN1c2ccccc2CCc2ccccc21,,-0.457%
CCN(CC)CCOCCOC(=O)C1(c2ccccc2)CCCC1,inactive,
CC1=C(C)C(=O)C(CCCCC#CCCCC#CCO)=C(C)C1=O,,11.2%
COc1cc(C(=O)OCCCN2CCCN(CCCOC(=O)c3cc(OC)c(OC)c(OC)c3)CC2)cc(OC)c1OC,inactive,
COc1ccc([C@@H]2Sc3ccccc3N(CCN(C)C)C(=O)[C@@H]2OC(C)=O)cc1,,17%
CCn1cc(C(=O)O)c(=O)c2cc3c(cc21)OCO3,inactive,
CN/C(=C\[N+](=O)[O-])NCCSCc1ccc(CN(C)C)o1,inactive,
CCN(CC)CC(=O)Nc1c(C)cccc1C,inactive,
O=C(O)CN(CCOCCOCCN(CC(=O)O)CC(=O)O)CC(=O)O,,1.21%
O=C(CCCN1CCC(O)(c2cccc(C(F)(F)F)c2)CC1)c1ccc(F)cc1,,20.7%
C[N+](C)(C)CCOC(=O)CCC(=O)OCC[N+](C)(C)C,,0.494%
O=C1CC2(CCCC2)CC(=O)N1CCCCN1CCN(c2ncccn2)CC1,inactive,
COCC(=O)O[C@]1(CCN(C)CCCc2nc3ccccc3[nH]2)CCc2cc(F)ccc2[C@@H]1C(C)C,,9.8%
CCCOc1ccccc1-c1nc2n[nH]nc2c(=O)[nH]1,inactive,

SMILES,Potency,activation (PDE inhibition)
CN(C)C(=O)Oc1ccc[n+](C)c1,,-21.3%
CCN(CC)CCNC(=O)c1cc(S(C)(=O)=O)ccc1OC,inactive,
CCO/C([O-])=N/c1c[n+](N2CCOCC2)no1,inactive,
CCNC(=O)N1CCN(CCCC(c2ccc(F)cc2)c2ccc(F)cc2)CC1,,-4.9%
NCCCNCCSP(=O)(O)O,,-2.89%
Cc1ccc(S(=O)(=O)NC(=O)NN2CCCCCC2)cc1,inactive,
CCN1CCc2nc(N)oc2CC1,,-4.03%
Cc1nc2ccccn2c(=O)c1CCN1CCC(C(=O)c2ccc(F)cc2)CC1,,3.03%
FC(F)(F)c1ccccc1-n1ccnc1,,-15.9%
c1cnc(N2CCN(Cc3ccc4c(c3)OCO4)CC2)nc1,inactive,
CSc1ccc(C(=O)c2[nH]c(=O)[nH]c2C)cc1,,-20.4%
O=C(CCNNC(=O)c1ccncc1)NCc1ccccc1,inactive,
CN(C)CCCN1c2ccccc2Sc2ccc(C(F)(F)F)cc21,inactive,
C[n+]1cc2c3c(ccc2c2ccc4cc5c(cc4c21)OCO5)OCO3,inactive,
O=C1NCN(c2ccccc2)C12CCN(CCCC(c1ccc(F)cc1)c1ccc(F)cc1)CC2,,2.64%
CN1CCN(CC(=O)N2c3ccccc3C(=O)Nc3cccnc32)CC1,inactive,
C#CCN(C)CCCOc1ccc(Cl)cc1Cl,inactive,
CCCCCCCC/C=C\CCCCCCCC(=O)NCc1ccc(O)c(OC)c1,,7.77%
C[N+](C)(C)CCCCCCCCCC[N+](C)(C)C,inactive,
